In all, about 310,000 compounds went through this assay and about 11,000 (3.5%) were called active. A call without a number means that no potency is given here. Another 8% or so got no clear call; they are omitted. Calls come from the whole dose curve; as a rule, active = well fitted inhibition curve with a large enough effect; inconclusive = small, poorly fitted or top-dose-only effect, or effect the other way; inactive = flat fitted curve, though single readings scatter. Only a selection was taken, and actives are over-represented in it overall.
Potency is the fitted concentration of half-maximal effect.

This test in a line: VP16 counterscreen qHTS for inhibitors of ROR gamma transcriptional activity.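 Note: Gal4-VP16 expression switched on by copper sulfate through the metallothionein promoter; nearly all actives have a fitted effect of over 50% in size.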 The conditions noted are these: Drosophila S2 Gal4-VP16 UAS-luciferase, luminescence, 20 h; series mostly up to 53.6 µM.
`Brc1ccccc1C1N=C(c2ccccc2)NO1` (stereo unspecified): the Potency entry is “inactive”.

For `COc1cccc(NC(=O)c2ccc(S(=O)(=O)N(C)C)cc2)c1`, the Potency result was “inactive”. In the case of `Cc1ccc(-c2ccc(=O)n(Cc3ccc(F)cc3Cl)n2)cc1` it was “inactive”; in that of `COc1ccc(-c2nonc2NC(=O)c2oc3ccc(F)cc3c2C)cc1OC`, “inactive”; in that of `CCc1ccc(/C=N/NC(=O)c2ccc(OC3CCCC3)cc2)s1`, 11.2 µM (active).

For `CCOC(=O)c1ccc(N2C(=O)CC(N(C)Cc3ccccc3)C2=O)cc1` (stereo unspecified), the Potency result is “inactive”. In the case of `O=C(CC1Nc2ccccc2NC1=O)Nc1ccccc1` (stereo unspecified) it was 5.01 µM (active).

Turning to `COc1cc(/C=C/C2=CC(C)(C)NC(=S)N2)cc(OC)c1OC`, the Potency was 12.6 µM (active).

Consider `O=C1C2C(c3ccccc3)CC=CC2C(c2ccoc2)N1Cc1ccccc1` (stereo unspecified), for which the Potency result is “inactive”. As to `COc1ccc(CNC(=O)Cc2ccc(-c3ccccc3)cc2)cc1OC`, the Potency entry is “inactive”. In the case of `COc1ccccc1N(CC(=O)N/N=C(\C)c1ccccc1O)S(=O)(=O)c1ccc(C)cc1`, the Potency was 0.708 µM (active). Regarding `CC1CCC(NC(=O)CN(C)S(=O)(=O)c2ccc3c(c2)c(=O)n(C)c(=O)n3C)CC1` (stereo unspecified), the Potency result was “inactive”. With `CC(=O)Nc1cccc(C(=O)Nc2nc(C)cs2)c1`, the Potency entry was “inactive”. Take `CCOc1ccc(S(=O)(=O)Nc2ccc(S(=O)(=O)Nc3cc(OC)ccc3OC)cc2)cc1`: the Potency result was “inactive”. In the case of `O=C(Cc1cccs1)N/N=C/c1ccc(OCc2ccccc2)cc1` it was “inactive”; in that of `CCNc1ncc2ncc(=O)n(CCc3ccccc3)c2n1`, “inactive”. As for `Cc1ccc2c(c1)N(CC(=O)N1CCOCC1)C(=O)CO2`, the Potency entry is “inactive”. In the case of `CC(=O)NCC(O)c1ccc([N+](=O)[O-])cc1` (stereo unspecified) it was “inactive”. Regarding `CCn1c(-c2ccoc2C)n[nH]c1=S`, the Potency result was “inactive”. Under `CC(=O)/C(=N\Nc1ccc(Cl)cc1Cl)Sc1cccc2cccnc12` stands 5.01 µM (active); under `CCc1ccc2c(c1)C(c1ccc([N+](=O)[O-])cc1)=NNC(c1ccccc1)=N2`, “inactive”; under `NC(=O)C(=O)N/N=C/c1ccc([N+](=O)[O-])o1`, 11.2 µM (active). In the case of `Cc1cc(C)nc(N/N=C/c2c(CO)cnc(C)c2O)n1` it was “inactive”. Consider `COc1ccc(C)cc1NC(=S)N1CCOCC1`, for which the Potency result was “inactive”. In the case of `CCOC(=O)c1sc(NC(=O)c2cc(S(=O)(=O)N3CCOCC3)ccc2C)nc1C` it was “inactive”; in that of `CCC(O)CNc1nc(-n2nc(C)cc2C)nc2sc3c(c12)CC(C)(C)OC3` (stereo unspecified), 3.98 µM (active); in that of `Cc1cccc(NC(=O)C(C)SCc2ccccc2)c1` (stereo unspecified), “inactive”. With `CN(c1ccccc1)S(=O)(=O)c1ccc(Cl)c(C(=O)OCC(N)=O)c1`, the Potency entry is “inactive”. In the case of `COc1ccc(CC(=O)N[C@@H](CCSC)c2nc3ccccc3[nH]2)cc1` it was “inactive”; in that of `Cn1cccc1/C=N/NC(=O)CNc1cccc2ccccc12`, “inactive”. On to `CCOc1ccc(N(CC(=O)Nc2cccc(OC)c2)S(C)(=O)=O)cc1`, for which the Potency result is “inactive”. In the case of `COc1cc2[nH]c(=S)n(CCN3CCCCC3C)c(=O)c2cc1OC` (stereo unspecified) it was “inactive”. Under `CCCCNC(=O)C(=O)c1ccccc1NC(C)=O` stands “inactive”; under `COc1cccc(/C=C/c2ccc3ccccc3n2)c1OC(C)=O`, 5.01 µM (active). Regarding `Cc1cc(C(=O)NNC(=S)Nc2ccccc2C)cs1`, the Potency result is “inactive”.

For the molecule `COc1ccc(CCN2CC(C(=O)NCCN3CCNC3=O)CCC2=O)cc1` (stereo unspecified), the Potency entry is “inactive”. As for `O=[N+]([O-])c1c(NCCO)cc(Sc2nc3ccccc3s2)c2nonc12`, the Potency was 5.01 µM (active). Turning to `CCOc1cccc(/C=N/N2C(=O)CSC2=S)c1O`, the Potency was 12.6 µM (active). For `O=C(/C=C/c1ccc([N+](=O)[O-])o1)NNC(=O)c1ccc(F)cc1`, the Potency is 4.47 µM (active). In the case of `O=C(Cc1ccccc1F)NC1CCSc2ccccc21` (stereo unspecified) it was “inactive”; in that of `CCOC(=O)C1CCN(C(=O)C2CCCN(S(=O)(=O)c3ccc(OC)c(Cl)c3)C2)CC1` (stereo unspecified), “inactive”.

On to `Cc1cc(C)nc(N/N=C/c2ccncc2)n1`, for which the Potency entry is “inactive”. As for `CCCN1C2CCCC1CC(NC(=O)NC13CC4CC(CC(C4)C1)C3)C2` (stereo unspecified), the Potency result is “inactive”. Under `CCOC(=O)c1c(-c2ccccc2)oc2ccc(OCC(N)=O)cc12` stands “inactive”. Under `CC(=O)c1cccc(OCc2cc(C(=O)NC(C)Cc3cccnc3)no2)c1` (stereo unspecified) stands “inactive”; under `CCc1nc(NCCO)c(C#N)c2c1CCCC2`, “inactive”. As to `O=C1NCC(=O)N(Cc2ccccc2)/C1=C/c1ccccc1`, the Potency entry was “inactive”. As for `Cc1c(CNCCc2ccccc2)c(C(=O)O)c(C)n1-c1ccccc1`, the Potency result was “inactive”. On to `Cc1noc(C)c1-c1ccc2ncnc(NCc3ccc4[nH]ccc4c3)c2c1`, for which the Potency entry was “inactive”.

For the molecule `CCOc1cccc(/C=N/NC(=S)NCCN2CCOCC2)c1O`, the Potency is 2.24 µM (active). Under `Cc1cccc(C(=O)NC(=S)N(C)C2CCCCC2)c1` stands 2.24 µM (active). Under `O=C(c1ccccc1)c1ccc(C(=O)N2CCN(c3ccccc3)CC2)cc1` stands “inactive”; under `CC(C)Cc1nnc(NC(=O)CN2C(=O)NC3(CCCCC3)C2=O)s1`, “inactive”.

Regarding `C/C(=N/NC(=O)c1ccc(Br)o1)c1ccc(C)o1`, the Potency entry is “inactive”. Under `COc1ccc(N2CCN(S(=O)(=O)c3ccc4c(c3)NC(=O)C(C)C(=O)N4)CC2)cc1` (stereo unspecified) stands “inactive”. Under `COc1cc([C@H](Cc2ccccc2)NC(C)=O)oc(=O)c1` stands 11.2 µM (active); under `COc1cccc(N(CC(=O)NCCSc2ccccn2)S(C)(=O)=O)c1`, “inactive”.

For the molecule `Cc1ccccc1OC/C(O)=C(\C#N)c1nc2ccccc2[nH]1`, the Potency entry is “inactive”. For `CN(C)CCCn1c(=O)n(Cc2ccccc2)c(=O)c2c3c(sc21)CCCCC3`, the Potency result is “inactive”.

In the case of `COc1ccc(-c2csc(NC(=O)c3ccc(N4C(=O)CCC4=O)cc3)n2)cc1OC`, the Potency result was “inactive”. With `COc1ccc(CC(=O)Nc2nc(-c3ccc(F)c(F)c3)cs2)cc1OC`, the Potency was 15.8 µM (active). Under `CC(C)c1ccc(/C=C2\NC(=O)NC2=O)cc1` stands “inactive”.

In the case of `CCN(CC)S(=O)(=O)c1ccc(N2CCN(C)CC2)c(NC(=O)Nc2ccccc2F)c1`, the Potency result is “inactive”. As to `O=C(CCc1nnc2ccc(NCc3ccccc3Cl)nn12)NCC1CCN(C2CCCC2)C1` (stereo unspecified), the Potency result was “inactive”. Under `COC(=O)c1cccc(N(C(=O)CNC(=O)c2cccs2)C(C(=O)NCC2CCCO2)c2ccc(OC)c(OC)c2)c1` (stereo unspecified) stands “inactive”. As for `CC1CCN(C(=O)c2ccccc2NC(=O)Cc2ccccc2)CC1`, the Potency result is “inactive”. In the case of `NC(=O)c1cc(S(=O)(=O)N2CCCC2)ccc1OCc1ccc(F)cc1` it was “inactive”; in that of `CN(C(=O)COC(=O)c1nc(Cl)ccc1Cl)C1CCS(=O)(=O)C1` (stereo unspecified), “inactive”. Regarding `CCc1ccc(N(CC(=O)Nc2sc3c(c2C(=O)OC)CCCC3)S(C)(=O)=O)cc1`, the Potency entry was “inactive”.

`Cn1cccc1C(=O)N1CCc2ccccc2C1`: the Potency result is “inactive”. Under `CCOc1ccc(/C=N\NC(=O)c2c(C)nc3cc(C)ccn23)cc1` stands “inactive”.

The values above are taken from PubChem BioAssay AID2546 (National Center for Advancing Translational Sciences (NCATS), 2010).
